Test results reported in ChEMBL document CHEMBL1961873, “Compounds: GSK PKIS; Assays: Nanosyn kinase panel” (2012).
“And” between values parts separate entries of the source, which are not always exact repeats. Equal entries are not always repeated.

Legend:
[1] = molecular target: T1, Serine/threonine-protein kinase Nek9 (Homo sapiens) (UniProt Q8TD19); conditions: at 1 µM;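 note: each value is a mean percent inhibition of NEK9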
T1 sequence (whole entry): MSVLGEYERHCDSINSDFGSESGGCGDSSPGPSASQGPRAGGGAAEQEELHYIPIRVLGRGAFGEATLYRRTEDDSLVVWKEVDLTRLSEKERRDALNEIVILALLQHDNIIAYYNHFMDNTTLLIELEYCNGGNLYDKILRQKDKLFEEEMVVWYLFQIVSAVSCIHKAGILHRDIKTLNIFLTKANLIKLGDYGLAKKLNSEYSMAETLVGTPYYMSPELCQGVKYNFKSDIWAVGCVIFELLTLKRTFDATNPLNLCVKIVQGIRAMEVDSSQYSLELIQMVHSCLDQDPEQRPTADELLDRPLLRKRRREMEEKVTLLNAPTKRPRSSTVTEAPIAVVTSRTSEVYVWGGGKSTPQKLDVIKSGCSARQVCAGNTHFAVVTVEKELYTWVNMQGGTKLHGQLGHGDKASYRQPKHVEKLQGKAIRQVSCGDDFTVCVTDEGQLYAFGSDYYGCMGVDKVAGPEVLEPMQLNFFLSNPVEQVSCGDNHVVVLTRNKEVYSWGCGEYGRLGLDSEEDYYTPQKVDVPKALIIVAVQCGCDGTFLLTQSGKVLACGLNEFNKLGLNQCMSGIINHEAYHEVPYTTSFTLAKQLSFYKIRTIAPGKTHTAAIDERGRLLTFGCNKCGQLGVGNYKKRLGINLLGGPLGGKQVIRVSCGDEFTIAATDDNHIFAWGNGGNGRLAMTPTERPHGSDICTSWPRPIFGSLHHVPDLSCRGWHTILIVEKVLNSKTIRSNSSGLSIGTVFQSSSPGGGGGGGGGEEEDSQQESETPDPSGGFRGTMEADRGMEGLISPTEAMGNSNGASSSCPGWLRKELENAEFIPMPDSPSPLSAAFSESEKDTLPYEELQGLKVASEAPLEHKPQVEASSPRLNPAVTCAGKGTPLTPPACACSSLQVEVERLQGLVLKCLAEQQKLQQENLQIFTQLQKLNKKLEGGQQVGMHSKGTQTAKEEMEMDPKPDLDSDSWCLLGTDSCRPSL

[2] = molecular target: Serine/threonine-protein kinase PLK1 (Homo sapiens) (UniProt P53350); conditions: at 0.1 µM
Serine/threonine-protein kinase PLK1 (Homo sapiens), sequence (P53350 whole entry): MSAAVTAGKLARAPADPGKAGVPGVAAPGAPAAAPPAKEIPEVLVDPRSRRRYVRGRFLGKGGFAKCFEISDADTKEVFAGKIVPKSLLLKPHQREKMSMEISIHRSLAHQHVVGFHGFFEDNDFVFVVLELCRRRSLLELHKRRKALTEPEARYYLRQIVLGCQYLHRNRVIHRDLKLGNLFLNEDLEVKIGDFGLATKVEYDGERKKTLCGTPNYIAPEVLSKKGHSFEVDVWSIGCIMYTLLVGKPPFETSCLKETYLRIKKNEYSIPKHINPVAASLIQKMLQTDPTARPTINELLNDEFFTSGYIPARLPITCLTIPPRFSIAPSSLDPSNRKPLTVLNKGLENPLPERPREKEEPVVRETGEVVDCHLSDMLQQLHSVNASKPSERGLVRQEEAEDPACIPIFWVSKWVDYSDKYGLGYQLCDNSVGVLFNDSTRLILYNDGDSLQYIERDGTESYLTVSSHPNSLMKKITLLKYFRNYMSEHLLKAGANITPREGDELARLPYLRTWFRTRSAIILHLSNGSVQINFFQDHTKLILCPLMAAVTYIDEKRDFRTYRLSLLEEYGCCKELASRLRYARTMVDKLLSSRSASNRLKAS

[3] = molecular target: Serine/threonine-protein kinase PLK1 (Homo sapiens) (UniProt P53350); conditions: at 1 µM
[4] = molecular target: T2, Dual specificity protein kinase TTK (Homo sapiens) (UniProt P33981); conditions: at 0.1 µM
T2 sequence (whole entry): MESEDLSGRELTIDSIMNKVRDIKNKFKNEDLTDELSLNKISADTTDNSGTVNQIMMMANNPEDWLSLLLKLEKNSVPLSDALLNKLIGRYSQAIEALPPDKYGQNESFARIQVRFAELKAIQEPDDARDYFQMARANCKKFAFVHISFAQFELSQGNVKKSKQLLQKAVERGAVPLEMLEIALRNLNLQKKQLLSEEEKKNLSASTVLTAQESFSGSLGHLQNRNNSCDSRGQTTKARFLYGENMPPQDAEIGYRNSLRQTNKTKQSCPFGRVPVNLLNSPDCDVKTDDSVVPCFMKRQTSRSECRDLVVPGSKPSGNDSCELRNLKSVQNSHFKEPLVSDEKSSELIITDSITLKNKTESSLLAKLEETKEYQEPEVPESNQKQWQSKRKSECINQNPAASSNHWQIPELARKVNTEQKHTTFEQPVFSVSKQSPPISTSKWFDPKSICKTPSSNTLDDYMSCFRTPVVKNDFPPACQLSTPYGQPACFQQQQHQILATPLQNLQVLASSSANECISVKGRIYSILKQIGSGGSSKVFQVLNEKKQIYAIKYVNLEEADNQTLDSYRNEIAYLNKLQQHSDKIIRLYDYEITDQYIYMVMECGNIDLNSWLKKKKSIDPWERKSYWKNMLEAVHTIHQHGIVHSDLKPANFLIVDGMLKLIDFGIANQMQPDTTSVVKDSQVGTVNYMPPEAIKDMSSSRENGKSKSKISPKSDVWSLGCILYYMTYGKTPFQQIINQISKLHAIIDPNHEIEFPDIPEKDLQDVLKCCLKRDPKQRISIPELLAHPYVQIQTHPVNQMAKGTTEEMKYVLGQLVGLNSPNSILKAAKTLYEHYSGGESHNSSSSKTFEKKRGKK

[5] = system: T3, Receptor-type tyrosine-protein kinase FLT3 (Homo sapiens), P36888 [D835Y]; conditions: at 1 µM
T3 sequence (whole entry): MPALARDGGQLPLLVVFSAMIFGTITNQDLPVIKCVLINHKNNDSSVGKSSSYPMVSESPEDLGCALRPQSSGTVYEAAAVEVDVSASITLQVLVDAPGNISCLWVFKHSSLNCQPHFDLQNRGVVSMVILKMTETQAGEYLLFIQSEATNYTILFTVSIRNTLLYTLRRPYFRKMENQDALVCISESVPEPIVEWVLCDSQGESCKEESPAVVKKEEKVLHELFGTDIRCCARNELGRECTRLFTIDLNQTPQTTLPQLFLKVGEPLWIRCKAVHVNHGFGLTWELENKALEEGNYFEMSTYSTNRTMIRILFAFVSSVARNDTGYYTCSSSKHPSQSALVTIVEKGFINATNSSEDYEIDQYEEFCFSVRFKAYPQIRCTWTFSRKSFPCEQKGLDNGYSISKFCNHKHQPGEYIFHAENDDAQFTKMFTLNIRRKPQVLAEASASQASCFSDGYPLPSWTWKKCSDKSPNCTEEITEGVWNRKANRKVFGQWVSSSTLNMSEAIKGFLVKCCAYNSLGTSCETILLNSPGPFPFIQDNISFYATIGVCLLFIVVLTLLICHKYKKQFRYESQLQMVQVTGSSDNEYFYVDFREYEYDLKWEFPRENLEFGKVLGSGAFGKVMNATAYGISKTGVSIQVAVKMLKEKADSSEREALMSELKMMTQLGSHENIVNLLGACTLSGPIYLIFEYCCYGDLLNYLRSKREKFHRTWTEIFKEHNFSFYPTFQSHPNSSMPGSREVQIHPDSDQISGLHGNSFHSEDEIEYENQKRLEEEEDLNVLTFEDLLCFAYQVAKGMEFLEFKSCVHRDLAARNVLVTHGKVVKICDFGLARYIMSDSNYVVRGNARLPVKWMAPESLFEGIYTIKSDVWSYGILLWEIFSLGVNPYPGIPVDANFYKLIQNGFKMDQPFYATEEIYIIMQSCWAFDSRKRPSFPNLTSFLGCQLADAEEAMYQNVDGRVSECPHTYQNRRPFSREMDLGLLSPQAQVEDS

[6] = molecular target: Vascular endothelial growth factor receptor 3 (Homo sapiens) (UniProt P35916); conditions: at 0.1 µM
Vascular endothelial growth factor receptor 3 (Homo sapiens), sequence (P35916 whole entry): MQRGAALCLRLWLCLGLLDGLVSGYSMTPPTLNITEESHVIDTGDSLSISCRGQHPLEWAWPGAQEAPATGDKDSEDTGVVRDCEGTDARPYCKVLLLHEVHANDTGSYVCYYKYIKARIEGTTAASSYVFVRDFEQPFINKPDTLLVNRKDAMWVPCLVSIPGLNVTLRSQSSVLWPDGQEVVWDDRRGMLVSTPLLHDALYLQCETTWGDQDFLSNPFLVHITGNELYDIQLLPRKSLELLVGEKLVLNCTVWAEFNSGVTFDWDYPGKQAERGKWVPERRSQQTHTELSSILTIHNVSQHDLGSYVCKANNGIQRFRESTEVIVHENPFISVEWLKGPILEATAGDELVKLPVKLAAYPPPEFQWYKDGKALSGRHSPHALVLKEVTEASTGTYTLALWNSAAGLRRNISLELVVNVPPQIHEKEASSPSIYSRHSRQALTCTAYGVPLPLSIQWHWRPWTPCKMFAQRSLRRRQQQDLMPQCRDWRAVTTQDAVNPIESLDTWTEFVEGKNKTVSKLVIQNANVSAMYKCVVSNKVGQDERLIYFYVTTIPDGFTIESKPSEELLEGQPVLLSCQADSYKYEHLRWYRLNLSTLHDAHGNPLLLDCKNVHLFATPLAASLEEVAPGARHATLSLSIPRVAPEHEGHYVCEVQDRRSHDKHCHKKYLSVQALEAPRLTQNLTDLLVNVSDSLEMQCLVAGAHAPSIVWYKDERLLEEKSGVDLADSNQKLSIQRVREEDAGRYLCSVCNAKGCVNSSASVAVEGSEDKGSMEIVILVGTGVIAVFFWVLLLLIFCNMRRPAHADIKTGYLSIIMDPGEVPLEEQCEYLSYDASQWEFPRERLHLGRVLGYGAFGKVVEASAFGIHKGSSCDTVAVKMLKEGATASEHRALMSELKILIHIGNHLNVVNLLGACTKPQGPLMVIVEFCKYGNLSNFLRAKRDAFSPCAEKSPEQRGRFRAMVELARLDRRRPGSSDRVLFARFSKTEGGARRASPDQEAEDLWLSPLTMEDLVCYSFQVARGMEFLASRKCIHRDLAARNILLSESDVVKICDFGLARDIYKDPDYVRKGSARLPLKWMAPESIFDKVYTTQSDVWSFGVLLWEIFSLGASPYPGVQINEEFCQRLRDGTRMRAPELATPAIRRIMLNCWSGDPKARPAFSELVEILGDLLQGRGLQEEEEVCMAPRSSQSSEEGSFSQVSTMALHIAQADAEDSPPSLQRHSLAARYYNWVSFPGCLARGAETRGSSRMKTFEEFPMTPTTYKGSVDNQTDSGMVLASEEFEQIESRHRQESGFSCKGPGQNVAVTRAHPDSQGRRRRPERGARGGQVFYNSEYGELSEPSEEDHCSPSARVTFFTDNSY

[7] = molecular target: Vascular endothelial growth factor receptor 3 (Homo sapiens) (UniProt P35916); conditions: at 1 µM
[8] = molecular target: Macrophage colony-stimulating factor 1 receptor (Homo sapiens) (UniProt P07333); conditions: at 0.1 µM
Macrophage colony-stimulating factor 1 receptor (Homo sapiens), sequence (P07333 whole entry): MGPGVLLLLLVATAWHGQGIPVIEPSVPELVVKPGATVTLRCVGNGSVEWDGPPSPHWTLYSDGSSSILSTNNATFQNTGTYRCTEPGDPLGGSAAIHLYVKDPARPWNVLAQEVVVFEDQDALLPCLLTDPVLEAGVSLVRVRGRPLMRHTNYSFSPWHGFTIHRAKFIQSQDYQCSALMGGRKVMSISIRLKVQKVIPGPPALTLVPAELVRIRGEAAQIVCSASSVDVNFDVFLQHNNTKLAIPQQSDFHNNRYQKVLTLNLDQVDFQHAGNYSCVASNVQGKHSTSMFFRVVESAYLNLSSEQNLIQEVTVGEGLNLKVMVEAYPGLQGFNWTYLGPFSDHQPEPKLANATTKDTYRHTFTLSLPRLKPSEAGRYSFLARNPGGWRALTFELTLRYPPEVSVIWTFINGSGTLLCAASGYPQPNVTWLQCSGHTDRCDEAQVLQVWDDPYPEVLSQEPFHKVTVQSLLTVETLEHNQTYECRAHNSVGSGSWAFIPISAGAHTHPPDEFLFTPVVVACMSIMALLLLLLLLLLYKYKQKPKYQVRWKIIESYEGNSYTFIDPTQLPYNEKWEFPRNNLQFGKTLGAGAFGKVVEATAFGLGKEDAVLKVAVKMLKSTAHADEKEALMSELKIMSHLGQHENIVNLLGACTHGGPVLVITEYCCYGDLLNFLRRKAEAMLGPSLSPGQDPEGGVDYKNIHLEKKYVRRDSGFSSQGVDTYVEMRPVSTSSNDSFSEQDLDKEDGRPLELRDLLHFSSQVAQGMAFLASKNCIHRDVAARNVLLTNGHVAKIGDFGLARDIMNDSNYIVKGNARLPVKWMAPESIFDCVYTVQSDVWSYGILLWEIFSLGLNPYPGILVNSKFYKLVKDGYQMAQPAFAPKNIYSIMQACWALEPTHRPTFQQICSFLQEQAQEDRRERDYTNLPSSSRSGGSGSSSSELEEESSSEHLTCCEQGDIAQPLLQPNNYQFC

[9] = molecular target: Macrophage colony-stimulating factor 1 receptor (Homo sapiens) (UniProt P07333); conditions: at 1 µM
[10] = molecular target: Tyrosine-protein kinase Fyn (Homo sapiens) (UniProt P06241); conditions: at 0.1 µM
Tyrosine-protein kinase Fyn (Homo sapiens), sequence (P06241 2-537 limits assumed): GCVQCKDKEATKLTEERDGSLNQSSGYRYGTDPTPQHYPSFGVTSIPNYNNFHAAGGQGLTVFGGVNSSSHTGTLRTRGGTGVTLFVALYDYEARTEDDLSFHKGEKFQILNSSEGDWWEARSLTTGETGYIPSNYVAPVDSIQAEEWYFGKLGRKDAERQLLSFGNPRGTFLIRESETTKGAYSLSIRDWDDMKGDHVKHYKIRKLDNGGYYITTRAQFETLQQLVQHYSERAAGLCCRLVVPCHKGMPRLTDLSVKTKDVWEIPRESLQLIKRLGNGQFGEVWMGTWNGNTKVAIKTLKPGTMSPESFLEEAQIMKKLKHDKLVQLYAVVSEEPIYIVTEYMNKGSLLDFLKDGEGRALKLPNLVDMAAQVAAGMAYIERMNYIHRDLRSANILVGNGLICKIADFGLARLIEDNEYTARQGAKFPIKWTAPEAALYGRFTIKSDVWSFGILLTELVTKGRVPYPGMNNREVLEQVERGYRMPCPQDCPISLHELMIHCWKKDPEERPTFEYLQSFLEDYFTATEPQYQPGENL

| SMILES | inhibition [1] | inhibition [2] | inhibition [3] | inhibition [4] | inhibition [5] | inhibition [6] | inhibition [7] | inhibition [8] | inhibition [9] | inhibition [10] |
| --- | --- | --- | --- | --- | --- | --- | --- | --- | --- | --- |
| COc1ccccc1-c1cc(/C=C2\C(=O)Nc3ncc(Br)cc32)cc(Br)c1O | 3.53% | 4.19% | 9.04% | 12.7% | 4.73% | 1.8% | 4.28% | 3.88% | 7.16% | 5.35% |
| Cc1nnc(-c2cccc(-c3ccc(C(=O)NCC4CC4)cc3)c2)o1 | 7.69% | 4.37% | 3.89% | 9.53% | 0.86% | 4.47% | -1.03% | 2.5% | 1.96% | 1.1% |
| CN1CCC(n2cnc(-c3ccc(F)cc3)c2-c2ccnc(NCCO)n2)CC1 | 8.58% | 1.49% | 2.42% | -0.23% | 4.59% | 4.64% | 0.88% | 3.25% | 3.2% | 2.96% |
| COc1cc(N2CCN(C(C)C)CC2)ccc1Nc1nc(Nc2cccc(F)c2C(=O)O)c2cc[nH]c2n1 | 4.56% | 6.28% | 29.6% | 62.3% | 12.6% | 2.54% | -0.47% | 2.82% | 2.24% | -0.12% |
| O=C(O[C@H]1CN[C@H](C#Cc2cc3ncnc(Nc4ccc5c(ccn5Cc5cc(F)ccc5F)c4)c3s2)C1)N1CCOCC1 | 12.3% | 4.51% | 10.8% | 11% | -1.27% | 4.34% | 4.77% | 2.09% | 15.5% | 4.48% |
| CN1CCC(C(=O)Nc2n[nH]c3nc(-c4ccc(O)cc4)c(Br)cc23)CC1 | 13.7% and 6.47% | 6% and 2.01% | 2.87% and 3.17% | 16.1% and 0.86% | 1.05% and 6.99% | -8.86% and 1.93% | 2.2% | -1.7% and 0.14% | 0.92% and 5.04% | 0.13% and 0.97% |
| NS(=O)(=O)c1ccc(N/N=C2\C(=O)Nc3ccc(C(=O)NCc4ccncc4)cc32)cc1 | 9.05% | 3.77% | 2.52% | 37.6% | 34.3% | 16.7% | 48.7% | 3.12% | 8.74% | 9.13% |
| CN1CCN(Cc2ccc(-c3cc4ncnc(Nc5ccc(OCc6cccc(F)c6)c(Cl)c5)c4s3)o2)CC1 | 5.83% and 18% | 3.39% and 1.18% | 2.38% and 4.14% | 6.58% and 12.2% | -2.05% and 1.99% | 2.97% and 4.96% | 3.14% and 8.22% | 3.64% and 7.74% | 27.9% and 35.8% | 2.24% and 2.04% |
| COc1c(C(N)=O)cc(-c2ccc(Cl)cc2)cc1-c1ccc(S(N)(=O)=O)cc1 | 5.67% | 4.84% | 8.71% | 11.8% | 0.7% | 2.5% | 0.39% | 5.24% | 4.74% | 1.12% |
| CNC(=O)c1ncccc1Nc1nc(Nc2cc3c(cc2OC)CCCN3C(=O)CN(C)C)nc2[nH]ccc12 | 8.8% | 79.8% | 92.8% | 12.8% | 2.75% | 2.84% | 2.27% | 7.05% | 3.9% | 1.75% |
| CN(C)CCNC(=O)Nc1ccc(N(C)c2ccnc(Nc3ccc(CS(C)(=O)=O)cc3)n2)cc1 | 4.76% | 3.28% | 3.61% | 6.19% | 5.12% | 2.39% | 4.9% | 14.8% | 67.3% | 1.66% |
| N#Cc1cccc(Nc2ncc(-c3ccccc3)o2)c1 | 4.83% | 2.12% | 1.8% | 6.6% | 9.89% | -0.11% | 3.1% | 3.05% | 14.6% | 1.43% |
| CN(c1ccc(NC(=O)NCCN2CCOCC2)cc1)c1ccnc(Nc2ccc(CS(C)(=O)=O)cc2)n1 | 4.91% | 0.46% | 1.42% | 6.2% | 19.9% | 4.1% | 20.6% | 79.7% | 97% | 0.52% |
| COc1ccc(-c2nn3ncccc3c2-c2ccnc(Nc3ccc(F)c(F)c3)n2)cc1 | 7.17% | 1.8% | 2.27% | 15.1% | 2.1% | 4.09% | 8.94% | 5.19% | 14.8% | 2.85% |
| Cc1cc(O)cc(C)c1/C=C/c1cncc(C(N)=O)c1 | 0.49% | 2.01% | 1.27% | 4.3% | 2.14% | 1.77% | 0.45% | 5.27% | 31.3% | 5.86% |
| COC(=O)Nc1nc2ccc(Oc3ccc(NC(=O)Nc4cc(C(F)(F)F)ccc4F)cc3)cc2s1 | -3.04% | 1.23% | 0.38% | 0.59% | 13.5% | 10.4% | 52.8% | 2.52% | 39.1% | 6.49% |
